Measured values from PubChem BioAssay.
For some of these results: Results with a measured potency or affinity are listed apart. The list shows a part of the results. Activity calls are given as the source filed them.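 Rule for the calls, unless noted: active = fluorescence ratio normalized to control raised more than 50% in primary screen plus both repeat runs; inactive = the rest.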

Legend:
[1] = tested on: TRPC4 beta (transient receptor potential cation channel C4), mouse; experiment: TRPC4 cation channel opening, retest – cell-based, Fluo4 calcium, HEK293 TRPC4beta/mu-opioid, duplicates, 10 µM, confirmation (AID 2426); conditions: Fluo4 calcium fluorescence, at 10 µM; hits give high values;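 for activation: percent rise of integrated ratio over buffer wells lacking compound which define 0%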
[2] = tested on: transient receptor potential cation channel C4 beta (TRPC4), mouse; experiment: TRPC4 cation channel opening, second retest – cell-based, second round, Fluo4, HEK293 TRPC4beta/mu-opioid, 1 µM, confirmation (AID 2461;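 active = primary screen active and over 50% activation in each of two duplicate runs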); conditions: Fluo4 calcium fluorescence, at 1 µM; hits give high values
[3] = tested on: TRPC4 (transient receptor potential cation channel C4 beta), mouse; experiment: potentiation of DAMGO EC20 TRPC4 response – cell-based, second round, Fluo-4, HEK293 TRPC4beta/mu-opioid, 1 µM, confirmation (AID 2554;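 active = primary screen hit whose fluorescence ratio, in both repeats, exceeds the weak agonist control mean by 3 SD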); conditions: DAMGO EC20, Fluo-4 calcium flux, at 1 µM; hits give high values
[4] = tested on: TRPC4 beta (transient receptor potential cation channel C4), mouse; experiment: potentiation of DAMGO EC20 TRPC4 response – cell-based, Fluo-4, HEK293 TRPC4beta/mu-opioid, confirmation (AID 2555;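 active = primary screen hit whose calcium fluorescence ratio, in both repeats, exceeds the weak agonist control mean by 3 SD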); conditions: DAMGO EC20, Fluo-4 calcium flux, at 10 µM; hits give high values
[5] = biological target: Short transient receptor potential channel 4 (Mus musculus) (UniProt Q9QUQ5); experiment: blockers of DAMGO-evoked TRPC4 calcium flux – cell-based, Fluo4, HEK293 TRPC4beta/mu-opioid, confirmation (AID 2636;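 active = calcium signal cut by more than 3 SD below the full-agonist control yet still positive, in both repeats and the earlier primary screen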); conditions: at 10 µM; hits give high values
[6] = biological target: Short transient receptor potential channel 4 (Mus musculus) (UniProt Q9QUQ5); experiment: blockers of DAMGO-evoked TRPC4 calcium flux – cell-based, second round, Fluo4, HEK293 TRPC4beta/mu-opioid, 1 µM, confirmation (AID 2637;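 active = calcium signal ratio cut to more than 3 SD under the fully stimulated control mean yet still positive, in both repeats and the primary screen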); conditions: at 1 µM; hits give high values
[7] = biological target: Short transient receptor potential channel 4 (Mus musculus) (UniProt Q9QUQ5); experiment: calcium entry via TRPC4 opening agents – cell-based, HEK293 TRPC4/mu-opioid, Fluo-4 calcium, dose response (AID 434937;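 active = primary screen activator hit with a dose response curve and TRPC4 channel activation at any tested dose; inactive = no activation, no dose response, or not a primary hit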)
[8] = biological target: Short transient receptor potential channel 4 (Mus musculus) (UniProt Q9QUQ5); experiment: potentiation of DAMGO-evoked TRPC4 calcium signal – cell-based, HEK293 TRPC4/mu-opioid, Fluo-4 calcium, EC20 DAMGO, dose response (AID 434941;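 active = earlier screen potentiator hit that boosts the TRPC4 ion channel at some dose, with a dose response; inactive = no potentiation, no dose response, or not a prior hit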;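 note: calcium entry triggered by an EC20 dose of DAMGO at the co-expressed mu-opioid receptor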)
[9] = biological target: Short transient receptor potential channel 4 (Mus musculus) (UniProt Q9QUQ5); experiment: block of DAMGO-driven TRPC4 calcium entry – cell-based, HEK293 TRPC4/mu-opioid, Fluo-4 calcium, dose response (AID 434942;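 active = primary screen inhibitor hit that blocks the TRPC4 channel at some tested dose, yielding a dose curve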)
[10] = biological target: Short transient receptor potential channel 6 (Mus musculus) (UniProt Q61143); experiment: TRPC6 blockade by TRPC4 inhibitor hits – cell-based, HEK293, membrane potential dye, duplicate, selectivity assay for TRPC4 inhibitor project, confirmation (AID 434948;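 active = active in primary screen and both duplicates, each dropping signal beyond three positive-control SD with fluorescence still positive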); conditions: HEK293 TRPC6, membrane potential dye fluorescence, at 10 µM, stimulated with maximal-effect acetylcholine; hits give high values
[11] = biological target: Short transient receptor potential channel 6 (Mus musculus) (UniProt Q61143); experiment: TRPC6 opening by TRPC4 activator hits – cell-based, HEK293, membrane potential dye, duplicate, selectivity assay for TRPC4 activator project, confirmation (AID 434950;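 active = membrane potential signal rise above negative control mean plus 3 SD in both duplicates, also active in the earlier TRPC4 screen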;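 for activation: 0% = buffer only wells and 100% = acetylcholine maximal-effect wells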); conditions: HEK293 TRPC6, membrane potential fluorescence, at 10 µM; activation: hits give high values; outcome: activation
[12] = biological target: Short transient receptor potential channel 6 (Mus musculus) (UniProt Q61143); experiment: positive modulators of mouse TRPC6 channel – HEK293 cells, membrane potential dye, duplicate, selectivity assay for TRPC4 potentiator project, confirmation (AID 434952;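 active = compound raising the membrane signal above positive-control mean plus 3 SD in both repeats, and a primary screen hit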); conditions: HEK293 TRPC6, membrane potential dye fluorescence, at 10 µM, maximal acetylcholine added after compound; hits give high values
[13] = biological target: Short transient receptor potential channel 4 (Mus musculus) (UniProt Q9QUQ5); experiment: calcium flux activators in TRPC4/5HT1a cells, counter-screen for TRPC4 activator project, cell-based, second counter screen, HEK293 TRPC4/5HT1a, Fluo-4 (AID 434977;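 active = calcium signal rise above buffer-control mean plus 5 SD in both duplicates, and also a hit in the primary screen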;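 for activation: plate controls were assay buffer for no effect and maximal serotonin response for full effect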); conditions: Fluo-4 calcium flux, at 10 µM; hits give high values
[14] = serotonin-gated TRPC4 signal block – cell-based, second counter screen, HEK293 TRPC4/5HT1a, Fluo-4, counter-screen for TRPC4 inhibitor project, confirmation (AID 434978;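 active = primary screen active whose calcium signal fell more than 3 SD beyond the full-serotonin control mean in both duplicate plates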;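 for outcome: serotonin given first at submaximal then at maximal dose after compound preincubation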); conditions: Fluo-4 calcium flux, at 10 µM, serotonin added to trigger calcium flux; hits give high values
[15] = tested on: TRPC4 (mouse), co-expressed with 5HT1a in HEK293; experiment: enhancement of serotonin-evoked TRPC4 response – cell-based, second counter screen, HEK293 TRPC4/5HT1a, Fluo-4, counter-screen for TRPC4 potentiator project, confirmation (AID 434979;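 active = signal rise over 3 SD above mean of control wells given weak agonist, in both repeats and first screen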); conditions: Fluo-4 calcium flux, at 10 µM, serotonin added at its EC20 dose; hits give high values
[16] = nonspecific calcium rise without TRPC4 – cell-based, HEK293 mu-opioid receptor line, counter-screen for TRPC4 activator project, confirmation (AID 449723;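 active = hit in primary screen, with calcium signal over 5 SD above buffer well mean in both duplicates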;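 note: counter screen cells carry the mu-opioid receptor alone and lack TRPC4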); conditions: HEK293 mu-opioid cells, Fluo-4 calcium fluorescence, at 10 µM; hits give high values
[17] = nonspecific potentiation of DAMGO calcium response – cell-based, HEK293 mu-opioid receptor line, counter-screen for TRPC4 allosteric potentiator project, confirmation (AID 449724;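 active = calcium signal rise more than 3 SD above the low-dose agonist control mean, in both duplicate plates and the primary screen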); conditions: HEK293 mu-opioid receptor cells, Fluo-4 calcium flux, at 10 µM, compound added before EC20 DAMGO stimulus; hits give high values
[18] = parental CHO-K1 cell activation, no KCNQ2 – FluxOR thallium flux, duplicate, counter-screen for KCNQ2 potentiator project, confirmation (AID 2282;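 active = signal rise of at least 3 SD above the untreated control mean, in both duplicate wells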;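 note: counter screen of KCNQ2 potentiator hits so any rise reflects channel-independent effects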); conditions: parental CHO-K1 cells, FluxOR thallium flux fluorescence; at 10 µM; hits give high values; zero = vehicle mean+3SD, 100% = vehicle-minus-blank window
[19] = biological target: Potassium voltage-gated channel subfamily KQT member 1 (Homo sapiens) (UniProt P51787); experiment: KCNQ1 activation in stable CHO cells – cell-based, FluxOR thallium flux, selectivity assay for KCNQ2 potentiator project, confirmation (AID 2283;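 active = fluorescence ratio rise of at least 3 SD of vehicle wells above their mean, in both replicate wells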;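 note: 0% = vehicle mean plus 3 SD and 100% = vehicle minus unstimulated blank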); conditions: FluxOR thallium flux fluorescence, at 10 µM, hits give high values, beyond 3SD, as % of vehicle-control signal
[20] = biological target: Potassium voltage-gated channel subfamily KQT member 2 (Rattus norvegicus) (UniProt O88943); experiment: KCNQ2 potassium channel activity enhancers – cell-based, CHO, FluxOR thallium flux, duplicate, confirmation (AID 2287;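 active = fluorescence ratio rising 3 SD or more over the vehicle control mean in both replicates, plus primary screen hit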;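 note: peak minus minimum thallium fluorescence divided by baseline after K/Tl stimulus; 0% = vehicle mean plus 3 SD and 100% = vehicle minus unstimulated blank difference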); conditions: CHO-KCNQ2 cells, FluxOR thallium flux fluorescence; at 10 µM; hits give high values
Potassium voltage-gated channel subfamily KQT member 2 (Rattus norvegicus), sequence (O88943 whole entry, looked up): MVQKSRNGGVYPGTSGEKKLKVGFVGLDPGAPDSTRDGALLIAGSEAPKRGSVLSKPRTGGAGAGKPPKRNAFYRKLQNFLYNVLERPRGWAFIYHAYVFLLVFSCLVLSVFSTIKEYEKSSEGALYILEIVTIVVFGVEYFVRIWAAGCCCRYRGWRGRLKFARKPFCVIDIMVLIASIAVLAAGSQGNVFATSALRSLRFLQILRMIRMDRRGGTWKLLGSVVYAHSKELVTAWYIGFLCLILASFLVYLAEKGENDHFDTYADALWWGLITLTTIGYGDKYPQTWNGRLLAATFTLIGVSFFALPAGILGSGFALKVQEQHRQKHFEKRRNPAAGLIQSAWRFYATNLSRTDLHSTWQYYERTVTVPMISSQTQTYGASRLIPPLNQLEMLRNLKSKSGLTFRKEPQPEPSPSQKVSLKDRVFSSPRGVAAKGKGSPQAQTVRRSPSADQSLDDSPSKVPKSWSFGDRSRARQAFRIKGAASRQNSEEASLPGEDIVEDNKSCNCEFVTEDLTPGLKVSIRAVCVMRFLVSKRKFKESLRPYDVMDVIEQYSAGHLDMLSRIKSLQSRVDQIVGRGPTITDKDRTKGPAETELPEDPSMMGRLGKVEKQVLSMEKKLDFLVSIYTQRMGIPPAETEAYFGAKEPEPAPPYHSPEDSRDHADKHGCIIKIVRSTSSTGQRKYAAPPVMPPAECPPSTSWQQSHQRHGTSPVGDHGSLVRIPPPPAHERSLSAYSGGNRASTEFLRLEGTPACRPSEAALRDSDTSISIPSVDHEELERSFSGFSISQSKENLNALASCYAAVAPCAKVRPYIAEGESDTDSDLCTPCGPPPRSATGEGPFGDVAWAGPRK

Short transient receptor potential channel 6 (Mus musculus), sequence (Q61143 whole entry, looked up): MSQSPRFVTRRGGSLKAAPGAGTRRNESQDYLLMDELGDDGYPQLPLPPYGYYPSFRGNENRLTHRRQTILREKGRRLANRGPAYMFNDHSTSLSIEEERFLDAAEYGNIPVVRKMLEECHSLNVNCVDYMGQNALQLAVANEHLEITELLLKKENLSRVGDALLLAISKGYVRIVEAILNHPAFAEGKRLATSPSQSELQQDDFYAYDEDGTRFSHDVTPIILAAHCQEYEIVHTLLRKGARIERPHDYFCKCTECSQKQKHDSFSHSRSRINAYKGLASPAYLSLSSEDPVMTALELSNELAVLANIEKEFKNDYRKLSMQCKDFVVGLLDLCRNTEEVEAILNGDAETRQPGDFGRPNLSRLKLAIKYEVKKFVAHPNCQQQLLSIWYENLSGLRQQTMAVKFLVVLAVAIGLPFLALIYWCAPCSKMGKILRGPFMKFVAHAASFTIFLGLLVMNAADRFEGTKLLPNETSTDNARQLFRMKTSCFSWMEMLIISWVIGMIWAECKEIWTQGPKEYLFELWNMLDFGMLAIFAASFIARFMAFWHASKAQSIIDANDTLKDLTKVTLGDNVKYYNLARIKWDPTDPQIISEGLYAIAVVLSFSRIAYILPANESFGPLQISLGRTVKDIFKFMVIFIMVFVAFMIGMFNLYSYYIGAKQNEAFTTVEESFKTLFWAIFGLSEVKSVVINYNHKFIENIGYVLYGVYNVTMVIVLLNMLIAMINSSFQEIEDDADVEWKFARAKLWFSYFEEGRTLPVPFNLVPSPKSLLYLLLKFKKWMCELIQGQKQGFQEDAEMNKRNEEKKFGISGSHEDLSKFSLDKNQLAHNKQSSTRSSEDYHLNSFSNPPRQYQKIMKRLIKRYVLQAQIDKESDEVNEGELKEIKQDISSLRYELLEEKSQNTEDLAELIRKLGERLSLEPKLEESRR
Potassium voltage-gated channel subfamily KQT member 1 (Homo sapiens), sequence (P51787 whole entry, looked up): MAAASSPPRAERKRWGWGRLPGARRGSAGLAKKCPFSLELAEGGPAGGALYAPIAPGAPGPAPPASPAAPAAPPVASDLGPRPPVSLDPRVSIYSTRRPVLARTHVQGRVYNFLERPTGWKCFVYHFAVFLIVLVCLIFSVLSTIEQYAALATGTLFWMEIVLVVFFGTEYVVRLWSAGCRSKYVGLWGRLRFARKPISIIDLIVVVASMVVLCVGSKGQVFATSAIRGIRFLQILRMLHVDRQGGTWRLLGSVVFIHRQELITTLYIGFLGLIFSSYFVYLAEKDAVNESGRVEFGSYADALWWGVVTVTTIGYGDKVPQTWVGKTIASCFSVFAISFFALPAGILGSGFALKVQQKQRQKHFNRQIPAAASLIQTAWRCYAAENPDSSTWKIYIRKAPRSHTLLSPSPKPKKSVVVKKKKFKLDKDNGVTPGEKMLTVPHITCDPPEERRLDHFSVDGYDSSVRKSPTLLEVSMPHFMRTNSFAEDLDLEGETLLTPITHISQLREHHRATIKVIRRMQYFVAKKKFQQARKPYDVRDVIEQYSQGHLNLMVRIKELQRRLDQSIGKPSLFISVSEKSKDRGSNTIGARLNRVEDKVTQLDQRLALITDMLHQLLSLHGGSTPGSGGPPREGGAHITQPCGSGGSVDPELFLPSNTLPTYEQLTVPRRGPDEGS
Short transient receptor potential channel 4 (Mus musculus), sequence (Q9QUQ5 whole entry, looked up): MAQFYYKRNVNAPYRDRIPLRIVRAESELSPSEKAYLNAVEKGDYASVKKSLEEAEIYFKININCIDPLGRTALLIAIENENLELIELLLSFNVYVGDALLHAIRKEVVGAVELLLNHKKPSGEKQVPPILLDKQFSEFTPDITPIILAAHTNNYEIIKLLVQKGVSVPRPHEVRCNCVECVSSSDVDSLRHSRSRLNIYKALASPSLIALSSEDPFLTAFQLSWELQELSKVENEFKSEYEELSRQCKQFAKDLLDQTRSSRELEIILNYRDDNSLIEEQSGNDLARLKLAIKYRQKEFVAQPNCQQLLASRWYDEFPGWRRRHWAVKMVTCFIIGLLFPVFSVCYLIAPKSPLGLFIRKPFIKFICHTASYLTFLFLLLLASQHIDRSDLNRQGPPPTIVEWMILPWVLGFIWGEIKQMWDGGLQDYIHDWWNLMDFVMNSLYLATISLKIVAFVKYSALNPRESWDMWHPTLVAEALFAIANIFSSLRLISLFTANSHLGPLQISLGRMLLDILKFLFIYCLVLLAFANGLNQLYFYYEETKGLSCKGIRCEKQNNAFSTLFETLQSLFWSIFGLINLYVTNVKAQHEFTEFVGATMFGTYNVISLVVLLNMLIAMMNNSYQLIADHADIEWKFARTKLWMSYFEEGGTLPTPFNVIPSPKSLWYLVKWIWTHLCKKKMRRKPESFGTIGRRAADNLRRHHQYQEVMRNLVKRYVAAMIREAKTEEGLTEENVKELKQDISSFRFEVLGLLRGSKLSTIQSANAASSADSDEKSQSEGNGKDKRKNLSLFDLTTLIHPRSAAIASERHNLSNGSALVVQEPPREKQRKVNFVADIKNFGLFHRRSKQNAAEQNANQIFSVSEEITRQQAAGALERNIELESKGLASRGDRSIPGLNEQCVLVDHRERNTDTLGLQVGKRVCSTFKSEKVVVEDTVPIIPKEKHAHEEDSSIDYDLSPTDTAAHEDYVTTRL

CCC(=O)c1ccc(N2CCN(C(=O)c3ccccc3Br)CC2)c(F)c1
inactive: outcome [1] | outcome [2] | outcome [3] | outcome [4] | outcome [5] | outcome [6] | outcome [7] | outcome [8] | outcome [9] | outcome [10] | outcome [11] | outcome [12] | outcome [13] | outcome [14] | outcome [16] | outcome [17]
active: potentiation [15] 19.2%

O=C(Nc1ncc(Br)s1)C(Cc1ccccc1)n1cccc1 (centres undefined)
active: potentiation [4] 26% | potentiation [15] 7.42%
inactive: outcome [1] | outcome [2] | outcome [3] | outcome [5] | outcome [6] | outcome [7] | outcome [8] | outcome [9] | outcome [10] | outcome [11] | outcome [12] | outcome [13] | outcome [14] | outcome [16] | outcome [17]

Cc1cc(C(=O)OCC(=O)Nc2ccc(F)c(F)c2)c(C)o1
inactive: activity increase over 3SD of controls [18] -17.5% | activation over 3SD threshold [19] -23.1%
active: potentiation, less the hit threshold [20] 17.6%

COC(=O)c1ccccc1NC(=O)CCC(=O)N1CC(C)Oc2ccc(C)cc21 (centres undefined)
inactive: outcome [1] | outcome [2] | outcome [3] | outcome [4] | outcome [6] | outcome [7] | outcome [8] | outcome [9] | outcome [10] | outcome [11] | outcome [12] | outcome [13] | outcome [15] | outcome [16] | outcome [17]
active: inhibition [5] 75% | inhibition [14] 44%

Cc1cc(N2CCOCC2)nc(NCc2ccccc2)n1
inactive: outcome [1] | outcome [2] | outcome [3] | outcome [4] | outcome [5] | outcome [6] | outcome [7] | outcome [8] | outcome [9] | outcome [10] | outcome [11] | outcome [12] | outcome [13] | outcome [14] | outcome [15] | outcome [16] | outcome [17]

CCCCOc1ccc(CSC(=N)N)cc1[N+](=O)[O-]
inactive: outcome [1] | outcome [2] | outcome [3] | outcome [4] | outcome [5] | outcome [6] | outcome [7] | outcome [8] | outcome [9] | outcome [10] | outcome [11] | outcome [12] | outcome [13] | outcome [14] | outcome [16] | outcome [17]
active: potentiation [15] 22.3%

OC(c1ccccc1)(c1ccccc1)C1CCN(C(=S)NC2CCCC2)CC1
inactive: outcome [1] | outcome [2] | outcome [3] | outcome [4] | outcome [5] | outcome [6] | outcome [7] | outcome [8] | outcome [9] | outcome [10] | outcome [11] | outcome [12] | outcome [13] | outcome [14] | outcome [15] | outcome [16] | outcome [17]

O=[N+]([O-])c1ccc2c(c1)C=C1CCCCC1(N1CCCC1)O2 (centres undefined)
inactive: outcome [1] | outcome [2] | outcome [3] | outcome [4] | outcome [5] | outcome [6] | outcome [7] | outcome [8] | outcome [9] | outcome [10] | outcome [11] | outcome [12] | outcome [13] | outcome [14] | outcome [15] | outcome [16] | outcome [17]

CCOc1ccc2nc(N3CCCC(C(=O)NCC4CCCO4)C3)sc2c1 (centres undefined)
inactive: outcome [1] | outcome [2] | outcome [3] | outcome [4] | outcome [5] | outcome [6] | outcome [7] | outcome [8] | outcome [9] | outcome [10] | outcome [11] | outcome [12] | outcome [13] | outcome [14] | outcome [15] | outcome [16] | outcome [17]

CC(Nc1nc(N2CCCC2)nc2ccccc12)c1ccccc1 (centres undefined)
inactive: outcome [1] | outcome [2] | outcome [3] | outcome [4] | outcome [5] | outcome [6] | outcome [7] | outcome [8] | outcome [9] | outcome [10] | outcome [11] | outcome [12] | outcome [13] | outcome [14] | outcome [15] | outcome [16] | outcome [17]

O=Cc1c(N2CCCCC2)nc2ccccn2c1=O
inactive: outcome [1] | outcome [2] | outcome [3] | outcome [4] | outcome [5] | outcome [6] | outcome [7] | outcome [8] | outcome [9] | outcome [10] | outcome [11] | outcome [12] | outcome [13] | outcome [14] | outcome [15] | outcome [16] | outcome [17]

O=C1CC2(CCN(S(=O)(=O)c3ccccc3F)CC2)Oc2ccccc21
active: potentiation [4] 21% | potentiation [15] 34.2%
inactive: outcome [1] | outcome [2] | outcome [3] | outcome [5] | outcome [6] | outcome [7] | outcome [8] | outcome [9] | outcome [10] | outcome [11] | outcome [12] | outcome [13] | outcome [14] | outcome [16] | outcome [17]

Fc1cc(F)c2nc(Nc3nc4c(F)cccc4s3)sc2c1
inactive: activity increase over 3SD of controls [18] -5.6% | activation over 3SD threshold [19] -15.7%
active: potentiation, less the hit threshold [20] 20.5%

Cn1c(/N=C/c2ccccc2[N+](=O)[O-])nc2ccccc21
inactive: outcome [1] | outcome [2] | outcome [3] | outcome [4] | outcome [5] | outcome [6] | outcome [7] | outcome [8] | outcome [9] | outcome [10] | outcome [11] | outcome [12] | outcome [13] | outcome [14] | outcome [16] | outcome [17]
active: potentiation [15] 11.9%

O=c1c2cc(Br)ccc2nc(-c2cccc(Cl)c2)n1O
active: activation over 3SD threshold [19] 68.1% | potentiation, less the hit threshold [20] 84.4% | activation [1] 223% | activation [11] 38.5% | activation [13] 63.4% | activation [16] 20.3%
inactive: activity increase over 3SD of controls [18] -14.4% | outcome [2] | outcome [3] | outcome [4] | outcome [5] | outcome [6] | outcome [8] | outcome [9] | outcome [10] | outcome [12] | outcome [14] | outcome [15] | outcome [17]
